Test systems include HCT-15 colon; HT29 colon; SNB-75 CNS; SNB-19 CNS; U251 CNS; PC-3 prostate; SK-MEL-5 melanoma; UACC-62 melanoma; LOX IMVI melanoma; SK-MEL-28 melanoma; SK-MEL-2 melanoma; SN12C renal; UO-31 renal; TK-10 renal; ACHN renal; CAKI-1 renal; A498 renal; CCRF-CEM leukemia; MOLT-4 leukemia; EKVX NSCLC.
What all share (assay): NCI-60 one-dose screen, 48 h (100 = growth as untreated, 0 = no growth, -100 = all killed)
Common to all, as to details: 10 µM

Compounds without any hit were thinned out: in the full panel of roughly 83,000, 20% have a hit.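 Each cell line was grown in a 96-well plate and treated with one concentration of compound for 48 hours. Values below 10 were considered active.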 Unmarked numbers belong to inactive results. Activity calls are given as the source filed them.

Turning to `Cc1ccc(/C=C/C(=O)c2ccc(S(=O)(=O)NCCNc3nc(Nc4ccc(F)cc4)nc(N(C)C)n3)cc2)cc1`, the growth with HCT-15 colon was -46.4% (active); in the assay with HT29 colon, -55.6% (active); in the assay on SNB-75 CNS, 81.3%; in the assay with SNB-19 CNS, 44.7%; in the assay with U251 CNS, -57.3% (active); in the assay on PC-3 prostate, 12.3%. Besides, the growth in the assay with SK-MEL-5 melanoma is 29.4%; in the assay with UACC-62 melanoma, 32.5%; in the assay on LOX IMVI melanoma, -100% (active); in the assay on SK-MEL-28 melanoma, 40.5%; with SK-MEL-2 melanoma, 84.5%; in the assay with SN12C renal, -83.9% (active). For the same compound, the growth was 36.8% with UO-31 renal; 100% with TK-10 renal; 11.9% in the assay on ACHN renal; 29.3% in the assay on CAKI-1 renal; 37.3% with A498 renal; 17.6% with CCRF-CEM leukemia. The growth with MOLT-4 leukemia is 10.1%.
Turning to `COc1ccc(C(=O)Nc2ccc(-c3ccc4c(c3)NC(=O)/C4=C\c3ccc[nH]3)cc2)cc1`, the growth in the assay with HCT-15 colon was 15.2%; in the assay with HT29 colon, 15.6%; in the assay with SNB-75 CNS, -11% (active); in the assay with SNB-19 CNS, 60.8%; in the assay with U251 CNS, 32.8%; in the assay on PC-3 prostate, 27.5%. For the same compound, the growth was 49.1% in the assay with SK-MEL-5 melanoma; 78.1% in the assay with UACC-62 melanoma; 5.2% (active) in the assay on LOX IMVI melanoma; 88.8% with SK-MEL-28 melanoma; 99.5% in the assay with SK-MEL-2 melanoma; 64.9% with SN12C renal. Also, the growth in the assay on UO-31 renal is 81.3%; in the assay on TK-10 renal it was 98.8%; in the assay with ACHN renal it was 60.7%; in the assay with CAKI-1 renal, 72.7%; with A498 renal, 118%; in the assay on CCRF-CEM leukemia it was 26%. In the assay on MOLT-4 leukemia, the growth is 55.6%.
As to `COc1cc2c3c(n(CCCn4ccnc4)c(=O)c2cc1OC)-c1nc2c(cc1C3=O)OCO2`, the growth is 52.1% in the assay on HCT-15 colon; 31.5% in the assay with HT29 colon; 82.8% in the assay on SNB-75 CNS; 25.6% with SNB-19 CNS; 20.9% in the assay on U251 CNS; 60.4% with PC-3 prostate. Moreover, the growth in the assay with SK-MEL-5 melanoma is 7.02% (active); in the assay on UACC-62 melanoma, 4.19% (active); in the assay with LOX IMVI melanoma it was 0.388% (active); in the assay on SK-MEL-28 melanoma, 80.9%; in the assay with SK-MEL-2 melanoma, 123%; in the assay on SN12C renal, 19.7%. In addition, the growth was 26.5% in the assay with UO-31 renal; 110% in the assay on TK-10 renal; 3.67% (active) in the assay with ACHN renal; 10.2% in the assay on CAKI-1 renal; 118% with A498 renal; 18.5% in the assay on CCRF-CEM leukemia. Besides, the growth with MOLT-4 leukemia is 20.9%.
In the case of `CN(C(=O)c1ccc(C(F)(F)F)cc1C(F)(F)F)c1sc2c(c1C#N)CCC(=O)C2`, the growth in the assay with HCT-15 colon is 10.4%; with HT29 colon, 106%; in the assay with SNB-75 CNS, 105%; in the assay on SNB-19 CNS, 88.7%; in the assay on U251 CNS it was -11.7% (active); in the assay with PC-3 prostate, 0.435% (active). Also, the growth in the assay on SK-MEL-5 melanoma was 25.9%; with UACC-62 melanoma, 55.7%; in the assay on LOX IMVI melanoma, 29.2%; in the assay with SK-MEL-28 melanoma it was 106%; in the assay with SK-MEL-2 melanoma, 96.8%; with EKVX NSCLC it was 73.7%. Besides, the growth with UO-31 renal was 62.4%; in the assay on TK-10 renal, 94.2%; in the assay with ACHN renal it was 82.7%; in the assay on CAKI-1 renal, 61.3%; in the assay with A498 renal, 125%; in the assay on CCRF-CEM leukemia, -0.48% (active). In addition, the growth with MOLT-4 leukemia is 36.4%.
Regarding `CN1C(=O)N(C)C2SC(N/N=C/c3ccccc3)=NC21` (stereo unspecified), the growth in the assay with HCT-15 colon is 30.1%; in the assay on HT29 colon it was 38.5%; in the assay with SNB-75 CNS, 60.7%; with SNB-19 CNS it was 74.6%; with U251 CNS it was 60.4%; with PC-3 prostate, 84.7%. For the same compound, the growth is 68.4% in the assay on SK-MEL-5 melanoma; 42.5% with UACC-62 melanoma; 63.4% in the assay on LOX IMVI melanoma; 75.5% in the assay on SK-MEL-28 melanoma; 73.3% with SK-MEL-2 melanoma; 81.5% with SN12C renal. Besides, the growth with UO-31 renal was 65.4%; in the assay on TK-10 renal, 87.4%; in the assay on ACHN renal, 96.3%; with CAKI-1 renal it was 72.5%; in the assay with A498 renal it was 81.7%; with CCRF-CEM leukemia, 78.4%. Also, in the assay with MOLT-4 leukemia, the growth was 54.9%.
With `CCOC(=O)C1=C(N)N(c2ccccc2)C2=C(C(=O)CC(C)(C)C2)C1c1ccc(Cl)cc1` (stereo unspecified), the growth in the assay on HCT-15 colon was 14.5%; in the assay on HT29 colon, 34.8%; in the assay with SNB-75 CNS, 73%; with SNB-19 CNS it was 34.9%; with U251 CNS, 42%; with PC-3 prostate, 21.6%. For the same compound, the growth is 27.7% with SK-MEL-5 melanoma; 22.2% with UACC-62 melanoma; 41.5% with LOX IMVI melanoma; 30.2% with SK-MEL-2 melanoma; 27.7% in the assay with EKVX NSCLC; 64.2% in the assay on SN12C renal. Moreover, the growth is 29% in the assay with UO-31 renal; 80.4% with TK-10 renal; 22.3% in the assay on ACHN renal; 50.2% in the assay with CAKI-1 renal; 67.2% with A498 renal; 15.4% in the assay on CCRF-CEM leukemia. For the same compound, in the assay on MOLT-4 leukemia, the growth was 1.54% (active).
`Cc1cc(C(F)(F)F)ccc1C(=O)Nc1sc2c(c1C#N)CCC(=O)C2`: the growth with HCT-15 colon is -69.5% (active); with HT29 colon, -27.8% (active); in the assay with SNB-75 CNS it was -5.51% (active); in the assay on SNB-19 CNS it was -2.98% (active); in the assay on U251 CNS it was 12%; in the assay with PC-3 prostate, 4.6% (active). The growth with SK-MEL-5 melanoma was -98.9% (active); in the assay with UACC-62 melanoma, -81.3% (active); with LOX IMVI melanoma, 2.84% (active); in the assay on SK-MEL-28 melanoma, -83.9% (active); with SK-MEL-2 melanoma, -38.4% (active); in the assay with EKVX NSCLC, -25.5% (active). For the same compound, the growth in the assay with UO-31 renal is -98% (active); with TK-10 renal, -2% (active); with ACHN renal, -95.9% (active); in the assay on CAKI-1 renal, -50.8% (active); in the assay with A498 renal, 85.2%; with CCRF-CEM leukemia it was 6.32% (active). For the same compound, the growth in the assay with MOLT-4 leukemia was 2.54% (active).
Consider `CCCS(=O)(=O)c1oc(-c2ccc(F)cc2)nc1S(=O)(=O)c1ccc(F)cc1`, for which the growth was -81.3% (active) with HCT-15 colon; -69.6% (active) in the assay on HT29 colon; 53.4% in the assay with SNB-75 CNS; 82.6% in the assay on SNB-19 CNS; 31.7% in the assay with U251 CNS; 80.7% in the assay with PC-3 prostate. Besides, the growth in the assay on SK-MEL-5 melanoma was 41.8%; in the assay with UACC-62 melanoma it was 22%; in the assay with LOX IMVI melanoma, -100% (active); in the assay with SK-MEL-28 melanoma it was -98.7% (active); in the assay with SK-MEL-2 melanoma it was 36.7%; with SN12C renal, -85.4% (active). Moreover, the growth was -100% (active) in the assay with UO-31 renal; -97.2% (active) in the assay on TK-10 renal; -100% (active) with ACHN renal; -92.2% (active) in the assay on CAKI-1 renal; 113% in the assay on A498 renal; -51.3% (active) in the assay on CCRF-CEM leukemia.

Source of the values: PubChem BioAssay (NCI).
